Drawing on PubChem BioAssay, this text covers growth inhibition, inhibition and outcome for 19 compounds.

Values without a mark were called inactive. For some assays here: Measured potencies and affinities stand elsewhere. Activity calls are given as the source filed them. Unless noted, the rule behind the calls is not given here.

The nature of experiment [1]: antimalarial activity against Dd2 strain (AID 2302;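 active = growth inhibition above 50% at the single 2 µM test dose, taken to imply half-maximal potency below 2 µM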;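 note: 0% = DMSO untreated growth and 100% = chloroquine plus artemisinin killed control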). The note with it: P. falciparum Dd2 in RBCs, LDH growth readout, 72 h; at 2 µM; stronger effect = higher value.
A short description of experiment [2]: HepG2 cytotoxicity, primary screen, cytotoxicity control for P. falciparum antimalarial project, cell-based, ATP luminescence (AID 2303;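 active = inhibition above 50%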;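 note: 0% = DMSO wells and 100% = digitonin-killed cells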). The note with it: HepG2 viability, 24-48 h, at 10 µM, stronger effect = higher value.
Experiment [3] deals with L-lactate dehydrogenase (Plasmodium falciparum (isolate CDC / Honduras)) (UniProt Q27743). Put plainly: PfLDH activity inhibition – cell lysate, 3D7 strain, counter-screen for P. falciparum growth inhibition project (AID 2304).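 Note: 0% = vehicle and 100% = reference inhibitor.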 The note with it: P. falciparum 3D7 crude extract, LDH APAD/NBT absorbance; at 2 µM; stronger effect = higher value.
Sequence of L-lactate dehydrogenase (Plasmodium falciparum (isolate CDC / Honduras)) (Q27743 whole entry, looked up): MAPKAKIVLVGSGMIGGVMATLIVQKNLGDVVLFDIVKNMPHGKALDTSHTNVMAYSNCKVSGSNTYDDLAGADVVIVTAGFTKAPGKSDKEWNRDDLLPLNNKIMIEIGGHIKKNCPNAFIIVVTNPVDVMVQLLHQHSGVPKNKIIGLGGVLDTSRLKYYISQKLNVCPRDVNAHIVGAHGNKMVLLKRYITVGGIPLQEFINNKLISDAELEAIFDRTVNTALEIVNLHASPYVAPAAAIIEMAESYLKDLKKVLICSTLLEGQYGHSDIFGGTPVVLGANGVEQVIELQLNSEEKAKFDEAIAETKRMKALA
Experiment [4] can be described thus: inhibition of 3D7 malaria parasite growth – strain 3D7 (AID 2306).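 Note: 0% = DMSO wells and 100% = chloroquine plus artemisinin control wells.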 Conditions: P. falciparum 3D7 erythrocytic growth, LDH absorbance, 72 h; at 2 µM; stronger effect = higher value.
Experiment [5] concerns the target Calcium-dependent protein kinase 1 (Plasmodium falciparum (isolate 3D7)) (UniProt P62344). Put plainly: PfCDPK1 kinase inhibitors, biochemical, TCAMS library (AID 1159585; cut-off not given, nearly all actives have IC50 up to about 0.98 µM;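 note: inhibitors leave more ATP so luminescence rises with inhibition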). The note with it: recombinant PfCDPK1, Kinase-Glo ATP depletion luminescence.
For experiment [6], the target named is Plasmodium falciparum protein kinase 6 (PK6, PF3D7_1337100) (UniProt Q8IDW1). The experiment in a line: PfPK6 kinase inhibitors, biochemical, TCAMS library (AID 1159586). Conditions: recombinant PfPK6, Kinase-Glo ATP depletion luminescence. On the technique in general: Kinase-Glo reads ATP consumption through a luciferase reaction.
Sequence of Plasmodium falciparum protein kinase 6 (PK6, PF3D7_1337100) (Q8IDW1 1-305): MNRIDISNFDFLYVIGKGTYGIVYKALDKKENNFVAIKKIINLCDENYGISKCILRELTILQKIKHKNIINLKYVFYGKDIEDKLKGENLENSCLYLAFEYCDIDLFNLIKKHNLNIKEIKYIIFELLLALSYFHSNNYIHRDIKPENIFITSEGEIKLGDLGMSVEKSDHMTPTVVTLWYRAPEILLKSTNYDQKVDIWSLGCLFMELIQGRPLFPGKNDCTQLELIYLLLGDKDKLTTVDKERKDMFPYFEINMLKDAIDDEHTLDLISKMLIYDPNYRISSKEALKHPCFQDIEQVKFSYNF
Experiment [7] addresses Protein kinase 7 (PK7), Plasmodium falciparum 3D7 (PF3D7_0213400) (UniProt Q7YTF7). Put plainly: inhibition of Plasmodium PK7 catalytic activity – biochemical, TCAMS antimalarial set, Kinase-Glo luminescence (AID 1159587). The note with it: recombinant PfPK7, Kinase-Glo ATP depletion luminescence.
In experiment [8] the target is Calcium-dependent protein kinase 4 (Plasmodium falciparum (isolate 3D7)) (UniProt Q8IBS5). The experiment in a line: PfCDPK4 kinase inhibitors, biochemical, TCAMS library (AID 1159588; cut-off not given, nearly all actives have IC50 up to about 0.91 µM). The note with it: recombinant PfCDPK4, Kinase-Glo ATP depletion luminescence.
Sequence of Calcium-dependent protein kinase 4 (Plasmodium falciparum (isolate 3D7)) (Q8IBS5 whole entry, looked up): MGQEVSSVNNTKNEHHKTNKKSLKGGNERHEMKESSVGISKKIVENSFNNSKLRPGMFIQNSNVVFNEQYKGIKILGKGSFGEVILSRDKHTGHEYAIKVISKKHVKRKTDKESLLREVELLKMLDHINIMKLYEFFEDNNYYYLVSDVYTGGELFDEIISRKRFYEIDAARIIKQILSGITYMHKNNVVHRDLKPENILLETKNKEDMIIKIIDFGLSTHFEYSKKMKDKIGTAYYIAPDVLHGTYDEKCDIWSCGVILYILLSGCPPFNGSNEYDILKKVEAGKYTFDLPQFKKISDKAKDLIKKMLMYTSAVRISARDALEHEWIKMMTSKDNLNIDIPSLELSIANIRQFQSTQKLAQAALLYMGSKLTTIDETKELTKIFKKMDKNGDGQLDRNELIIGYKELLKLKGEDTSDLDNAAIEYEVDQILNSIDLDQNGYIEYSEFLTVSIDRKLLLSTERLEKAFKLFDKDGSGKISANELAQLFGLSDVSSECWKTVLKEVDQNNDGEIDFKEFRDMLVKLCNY

Sequence of Calcium-dependent protein kinase 1 (Plasmodium falciparum (isolate 3D7)) (P62344 whole entry, looked up): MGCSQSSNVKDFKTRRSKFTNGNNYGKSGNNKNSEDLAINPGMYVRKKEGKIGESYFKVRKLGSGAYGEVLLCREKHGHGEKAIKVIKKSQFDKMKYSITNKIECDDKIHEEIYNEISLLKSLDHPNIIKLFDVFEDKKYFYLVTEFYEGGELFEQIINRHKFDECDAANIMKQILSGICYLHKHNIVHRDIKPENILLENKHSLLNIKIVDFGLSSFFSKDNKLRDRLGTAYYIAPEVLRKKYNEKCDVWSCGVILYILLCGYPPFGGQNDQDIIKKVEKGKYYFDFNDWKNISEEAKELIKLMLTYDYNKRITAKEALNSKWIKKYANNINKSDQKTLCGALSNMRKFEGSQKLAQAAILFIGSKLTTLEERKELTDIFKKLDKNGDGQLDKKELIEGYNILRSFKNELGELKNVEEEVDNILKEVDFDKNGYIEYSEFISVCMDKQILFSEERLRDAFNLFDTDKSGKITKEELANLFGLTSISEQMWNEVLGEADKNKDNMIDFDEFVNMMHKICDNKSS
Sequence of Protein kinase 7 (PK7), Plasmodium falciparum 3D7 (PF3D7_0213400) (Q7YTF7 1-343): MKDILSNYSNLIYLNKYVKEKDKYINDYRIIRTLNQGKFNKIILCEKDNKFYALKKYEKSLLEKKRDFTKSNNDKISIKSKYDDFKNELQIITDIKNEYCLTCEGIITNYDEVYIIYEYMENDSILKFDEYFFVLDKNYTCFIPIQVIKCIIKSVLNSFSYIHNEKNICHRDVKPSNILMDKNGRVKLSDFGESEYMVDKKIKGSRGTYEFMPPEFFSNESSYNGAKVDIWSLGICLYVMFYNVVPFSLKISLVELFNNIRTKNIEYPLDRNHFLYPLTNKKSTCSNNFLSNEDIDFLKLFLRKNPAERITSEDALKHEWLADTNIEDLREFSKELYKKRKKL

What is called inhibition is the change of the read-out against control, counted positive when it falls. As for `CNC(=O)Cc1ccc(C(=O)Nc2cccc(-c3cccc(-c4nc5ccc(C(F)(F)F)cc5[nH]4)c3)c2)cc1`, the growth inhibition in experiment [1] is 37%; in experiment [4], 95% (active). In addition, the inhibition in experiment [2] is 40%; in experiment [3], 5%. In addition, the result in experiment [5], in experiment [6], in experiment [7] and in experiment [8] was inactive.

With `CC(C)c1cc(Oc2c(I)cc(CCCc3ncc[nH]3)cc2I)ccc1O`, the growth inhibition in experiment [1] was 1%; in experiment [4], 88% (active). Moreover, the inhibition is 28% in experiment [2] and 0% in experiment [3]. The result in experiment [5], in experiment [6], in experiment [7] and in experiment [8] was inactive.

As for `Cc1ccc(CCC(C)NCC(O)c2cccc(Cl)c2)cc1` (configuration not stated), the growth inhibition in experiment [1] and in experiment [4] was 97% (active) in each case. Besides, the figures for the inhibition in experiment [2] and in experiment [3] were 2% and -4%, respectively. Also, the outcome in experiment [5], in experiment [6], in experiment [7] and in experiment [8] was inactive.

With `Cc1ccc(CNC(=O)[C@H](Cc2ccccc2)Nc2cc(C)nc(Nc3ccccc3)n2)cc1`, the growth inhibition in experiment [1] is 91% (active); in experiment [4], 101% (active). In addition, the inhibition is 16% in experiment [2] and 1% in experiment [3]. Moreover, the result in experiment [5], in experiment [6], in experiment [7] and in experiment [8] was inactive.

In the case of `CCCCCC(=O)N1CCOC(CCN2CCc3c(c4ccccc4n3C)C2)(c2ccc(Cl)c(Cl)c2)C1` (configuration not stated), the growth inhibition in experiment [1] is 80% (active); in experiment [4], 95% (active). Moreover, the inhibition was 24% in experiment [2] and 1% in experiment [3]. The result in experiment [5], in experiment [6], in experiment [7] and in experiment [8] was inactive.

`Nc1c(Cl)cc(C(O)CNCCCCCCOCCc2ccc(O)cc2)cc1Cl` (configuration not stated): the growth inhibition in experiment [1] and in experiment [4] was 97% (active) in each case. In addition, the inhibition is 13% in experiment [2] and -3% in experiment [3]. The outcome in experiment [5], in experiment [6], in experiment [7] and in experiment [8] was inactive.

In the case of `CCCCCCCc1c(C)[nH]c2cc(OC)ccc2c1=O`, the growth inhibition in experiment [1] was 98% (active); in experiment [4] it was 99% (active). Further, the inhibition is 5% in experiment [2] and -5% in experiment [3]. Further, the result in experiment [5], in experiment [6], in experiment [7] and in experiment [8] was inactive.

As for `COc1ccc2c(NN=Cc3ccc([N+](=O)[O-])cc3)ccnc2c1`, the growth inhibition in experiment [1] is 98% (active); in experiment [4], 100% (active). For the same compound, the inhibition in experiment [2] and in experiment [3] was -1% throughout. Besides, the result in experiment [5], in experiment [6], in experiment [7] and in experiment [8] was inactive.

As for `CCN(CC)CCN(Cc1ccc(-c2ccc(C(F)(F)F)cc2)cc1)C(=O)c1ccc(-c2ccc(NC(=O)OC)cc2C)cc1`, the growth inhibition in experiment [1] was 42%; in experiment [4], 93% (active). Besides, the inhibition is 66% (active) in experiment [2] and -6% in experiment [3]. In addition, the result in experiment [5], in experiment [6], in experiment [7] and in experiment [8] was inactive.

On to `C[C@H](Cc1ccc(CCc2ccc(C[C@@H](C)NC[C@H](O)c3cccc(Cl)c3)cc2)cc1)NC[C@H](O)c1cccc(Cl)c1`, for which the growth inhibition is 92% (active) in experiment [1] and 95% (active) in experiment [4]. For the same compound, the inhibition was 100% (active) in experiment [2] and 2% in experiment [3]. The result in experiment [5], in experiment [6], in experiment [7] and in experiment [8] was inactive.

Turning to `COc1cc(OC)cc(-c2nc3c(C#N)c(OCCN(C)C)ccc3[nH]2)c1`, the growth inhibition in experiment [1] is 25%; in experiment [4], 99% (active). Moreover, the inhibition in experiment [2] was 4%; in experiment [3], -3%. Also, the outcome in experiment [5], in experiment [6], in experiment [7] and in experiment [8] was inactive.

Regarding `Cc1cc(CN2CCCN(c3ccc4c(c3)CCN(Cc3ccc(-c5ncc[nH]5)cc3)CC4)CC2)n(C)n1`, the growth inhibition in experiment [1] is 8%; in experiment [4], 86% (active). The inhibition in experiment [2] and in experiment [3] was 5% each time. Also, the outcome in experiment [5], in experiment [6], in experiment [7] and in experiment [8] was inactive.

Consider `Cc1ccc(CCC(C)NCC(O)c2cccc(C(F)(F)F)c2)cc1` (configuration not stated), for which the results for the growth inhibition in experiment [1] and in experiment [4] were 98% (active) and 99% (active), respectively. For the same compound, the inhibition in experiment [2] was -17%; in experiment [3], 4%. Also, the outcome in experiment [5], in experiment [6], in experiment [7] and in experiment [8] was inactive.

`COc1ccc(NC(=O)Nc2cccc(-c3cccc(-c4nc5ccc(F)cc5[nH]4)c3)c2)cc1`: the growth inhibition is 39% in experiment [1] and 99% (active) in experiment [4]. Also, the inhibition in experiment [2] is 59% (active); in experiment [3], 5%. For the same compound, the result in experiment [5], in experiment [6], in experiment [7] and in experiment [8] was inactive.

For the compound `CN1CCN(c2ccnc3ccc(NC(=O)N(C)c4ccc(Cl)c(Cl)c4)cc23)CC1`, the growth inhibition in experiment [1] is 85% (active); in experiment [4], 100% (active). Further, the inhibition in experiment [2] is 5%; in experiment [3], -3%. The result in experiment [5], in experiment [6], in experiment [7] and in experiment [8] was inactive.

As for `Clc1ccc(Nc2nc(-c3ccccn3)cs2)nc1`, the growth inhibition in experiment [1] was 90% (active); in experiment [4], 95% (active). Besides, the inhibition was 36% in experiment [2] and -1% in experiment [3]. Besides, the outcome in experiment [5], in experiment [6], in experiment [7] and in experiment [8] was inactive.

Consider `COc1ccc(OC)c2c1CCN(C)C2Cc1cccc2ccccc12` (configuration not stated), for which the values for the growth inhibition in experiment [1] and in experiment [4] were 79% (active) and 91% (active), respectively. The inhibition in experiment [2] was 13%; in experiment [3], 7%. Further, the outcome in experiment [5], in experiment [6], in experiment [7] and in experiment [8] was inactive.

Regarding `CCC1CN2CCc3c([nH]c4ccc(OC)cc34)[C@@H]2C[C@@H]1CC1NCCc2cc(OC)c(OC)cc21` (some centres not stated), the growth inhibition in experiment [1] is 21%; in experiment [4], 100% (active). The inhibition was 17% in experiment [2] and -2% in experiment [3]. Further, the outcome in experiment [5], in experiment [6], in experiment [7] and in experiment [8] was inactive.

On to `Cc1cc(N[C@@H](CC(C)C)C(=O)Nc2ccccc2)nc(NCCc2ccc(F)cc2)n1`, for which the values for the growth inhibition in experiment [1] and in experiment [4] were 94% (active) and 101% (active), respectively. Moreover, the inhibition was 8% in experiment [2] and 4% in experiment [3]. The outcome in experiment [5], in experiment [6], in experiment [7] and in experiment [8] was inactive.
